Results reported in PubChem BioAssay (EPA / NIEHS).
Active and inactive are the calls of the source. The calls were made as follows: active = hit-call score of the fitted dose curve at least 0.9, where 1 is the maximum; inactive = score below 0.9.

The molecules below were run on growth arrest and DNA damage 45 (GADD45B), GADD45B (gene 4616) (assay: LTEA_HepaRG_GADD45B: Life Technologies and Expression Analysis (LTEA) Assay for growth arrest and DNA damage 45 (GADD45B) using HepaRG (AID 2283461)). Settings: mRNA level, 48 h; actives raise or lower the signal.
Protocol: LTEA_HepaRG is a cell based, multiplexed-readout assay that uses HepaRG, a human liver cell line, with measurements taken at 48 hours after chemical dosing on a 96-well plate.LTEA_HepaRG_GADD45B is one of 102 assay component(s) measured in the LTEA HepaRG cell culture assay. It is a marker of Cell proliferation, survival, death.Data from the assay component LTEA_HepaRG_GADD45B was analyzed into 1 endpoint. This assay endpoint, LTEA_HepaRG_GADD45B, was analyzed with bidirectional fitting relative to DMSO as the negative control and baseline of activity. Using a type of inducible reporter, measures of mRNA induction for gain or loss-of-signal activity can be used to understand regulation of transcription factor activity. To generalize the intended target to other relatable targets, this assay endpoint is annotated to the mutagenicity response intended target family, where the subfamily is Cell proliferation, survival, death.
A total of 1060 chemcials from the ToxCast library were tested in eight-point concentration-response experiments. Cell culture and cytotoxicity assays were conducted at Thermo Fisher Scientific's Custom Services facility (Madison, WI). A single lot of human HepaRG cells (Thermo Fisher Scientific, Frederick, MD) was used for the cell culture experiments. 96-well format collagen type I coated plates of human HepaRG cells were prepared using established methods. Briefly, cryopreserved HepaRG cells were thawed, plated at a density of approximately 100,000 cells/well in HepaRG Thaw, Plate, and General Purpose media (HPRG770, Thermo Fisher Scientific), and incubated for 48 hours. 0.5% DMSO was selected as vehicle control to balance the requisite need of DMSO in HepaRG cultures to maintain differentiation (for example, baseline metabolism, proportions of hepatocytes vs. cholangiocytes), while enabling further hepatic receptor pathway activation (for example, PXR and CAR) in response to chemical exposure. 48 hours after plating, the culture medium was replaced with HepaRG Serum-Free Incudtion Media. Cells were exposed to each test chemical in duplicate and maintained in CO2 incubators for another 48 hours. Chemical plates were thawed to room temperature and 200x concentrations of treatment groups were prepared. 8-point conentration-reponse curves were made with the highest exposure at 100 uM, followed by half-log dilutions, all in 0.5% DMSO. Each test plate contained variouse controls, induction positive controls (1mM phenobarbital), cytotoxicity positive controls ([…] aflatoxin B1), vehicle controls (0.5% DMSO), and total lysis controls (0.5% DMSO). Cell morphology images were taken using an Essen IncuCyte FLR automated microscope, with six 96-well plates imaged in about 24 minutes. Images were captured and exported and JPEG files. Spent culture media was transfered to black-well plates for the LDH assay, and remaining media was sorted at -80 C for later use. Cells were treated with RLT buffer and frozen until shipped for gene expression analysis. Total RNA was isolated from the cell suspension in 75 uL of Buffer RLT (Qiagen, Germantown, MD 20874) by Quintiles/Expression Analysis (Durham, NC) using a custom isolation procedure. Total RNA from each plate well was transferred to a preamplification plate. Fluidigm's 96.96 Dynamic ArrayTM (Fluidigm, Amsterdam, the Netherlands) technology was used for gene expression analyses by quantitative reverse transcription polymerase chain reaction (qRT-PCR, performed by Quintiles/Expression Analysis, Durham, NC)89. Standard TaqManTM Assays (Applied Biosystems/ThermoFisher Scientific, Foster City, CA) were used to assess the expression of 93 genes selected based on their selectivity and sensitivity to important hepatic receptors known to be modulated by environmental chemicals; importance in human hepatocyte functionality; and hepatotoxicity. […]

Which outcome does the source give for `CCOS(=O)(=O)OCC` here?
Its outcome is “inactive”.

How did the outcome turn out when `CC(Cc1ccc(OCC(=O)O)cc1)NCC(O)c1csc(C(F)(F)F)n1` (stereo not given) was run?
Its outcome is “inactive”.

With `O=[N+]([O-])c1ccc(Cl)c(Cl)c1` as the molecule, how does the outcome read?
Its outcome is “inactive”.

`CCC(C)(C)c1ccc(O)cc1` was tested. Which outcome did it give?
Its outcome is “inactive”.

How did the outcome turn out when `c1cc2c3c(cccc3c1)CC2` was run?
Its outcome is “inactive”.

For `COCCOCCO`, which outcome is on record?
Its outcome is “inactive”.

`Nc1ccc(Cl)cc1` was tested. Which outcome did it give?
The outcome was “inactive”.

`CCN(CC)c1ccccc1` was tested. Which outcome did it give?
The outcome was “inactive”.

With `CCOC(=O)c1ccccc1C(=O)OCC` as the molecule, how does the outcome read?
Its outcome is “inactive”.

`CC(Cl)(Cl)C(=O)O` was tested. Which outcome did it give?
Its outcome is “inactive”.

For `CCOP(=S)(OCC)SCSCC`, which outcome is on record?
The outcome was “inactive”.

How did the outcome turn out when `Nc1ccc2ccccc2c1` was run?
Its outcome is “inactive”.

For `ClC1=C(Cl)C2(Cl)C3C(Cl)C(Cl)CC3C1(Cl)C2(Cl)Cl` (stereo not given), which outcome is on record?
Its outcome is “inactive”.

Which outcome does the source give for `O=P(Oc1ccccc1)(Oc1ccccc1)Oc1ccccc1` here?
The outcome was “inactive”.

With `ClC(Cl)c1ccccc1` as the molecule, how does the outcome read?
The outcome was “inactive”.

For `c1ccc(OP(Oc2ccccc2)Oc2ccccc2)cc1`, which outcome is on record?
The outcome was “inactive”.

`CCOP(=S)(Oc1ccc([N+](=O)[O-])cc1)c1ccccc1` (stereo not given) was tested. Which outcome did it give?
Its outcome is “inactive”.

With `Cc1ccc(N)cc1N` as the molecule, how does the outcome read?
The outcome was “inactive”.

`CCCN(CCC)c1c([N+](=O)[O-])cc(C(C)C)cc1[N+](=O)[O-]` was tested. Which outcome did it give?
Its outcome is “inactive”.

For `O=P1(N(CCCl)CCCl)NCCCO1` (stereo not given), which outcome is on record?
The outcome was “inactive”.

For `OCC1CO1` (stereo not given), which outcome is on record?
The outcome was “inactive”.

For `CCC1(c2ccccc2)C(=O)N=C(O)NC1=O` (stereo not given), which outcome is on record?
The outcome was “inactive”.

With `c1nc[nH]n1` as the molecule, how does the outcome read?
The outcome was “inactive”.

For `Cc1ccc(O)cc1C`, which outcome is on record?
Its outcome is “inactive”.

With `c1ccc2c(c1)Nc1ccccc1S2` as the molecule, how does the AC50 read?
Its AC50 is 85.3 µM (active).

For `CC(C)(C)OOC(C)(C)C`, which outcome is on record?
The outcome was “inactive”.

How did the outcome turn out when `CCNc1nc(Cl)nc(NC(C)(C)C)n1` was run?
Its outcome is “inactive”.

For `Nc1cc2c3c(c1)C(c1ccccc1)=N[C@@H](NC(=O)c1cccnc1)C(=O)N3CC2`, which outcome is on record?
The outcome was “inactive”.

How did the outcome turn out when `Cc1ccc([N+](=O)[O-])cc1C` was run?
The outcome was “inactive”.

`CN(C)C(=O)Cl` was tested. Which outcome did it give?
The outcome was “inactive”.

For `O=C(O)C(Cl)Cl`, which outcome is on record?
Its outcome is “inactive”.

Which outcome does the source give for `CCCCN(CCCC)SN(C)C(=O)Oc1cccc2c1OC(C)(C)C2` here?
The outcome was “inactive”.

How did the outcome turn out when `ClC(Cl)(Cl)c1ccccc1` was run?
Its outcome is “inactive”.

With `O=C(O)C1C(C(=O)O)C2(Cl)C(Cl)=C(Cl)C1(Cl)C2(Cl)Cl` (stereo not given) as the molecule, how does the outcome read?
Its outcome is “inactive”.

With `CCOc1ccc(C(C)(C)COCc2cccc(Oc3ccccc3)c2)cc1` as the molecule, how does the outcome read?
Its outcome is “inactive”.

How did the outcome turn out when `Cc1cccc(N)c1` was run?
Its outcome is “inactive”.

For `CC(C)(C)c1ccc(O)cc1`, which outcome is on record?
The outcome was “inactive”.

With `CCCCN(CCCC)N=O` as the molecule, how does the outcome read?
Its outcome is “inactive”.

`O=[N+]([O-])c1ccccc1` was tested. Which outcome did it give?
The outcome was “inactive”.

With `[N-]=[N+]=[N-]` as the molecule, how does the outcome read?
Its outcome is “inactive”.
